# Assay outcomes: PubChem BioAssay, Broad Institute
# Sampled rows, rich in hits. Any-hit rate of the full collection: about 6.7%.
# C diff growth: blocks growth of Clostridium difficile. AID 1259249. growth activity, negative = inhibition, % at 16 µg/mL (by protocol). Clostridium difficile clinical isolate growth, OD600, 24 h; stronger effect = lower value. hit rate 0.25% among 86,000;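 active means mean growth activity at or below -80% and every replicate also at or below -80%; inconclusive means mean at or below -80% but some replicate above -80%; inactive means mean growth activity above -80%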
# Pf Dd2 growth: P. falciparum Dd2 growth inhibition. activity change, % at 10 µM. SYBR Green, 72 h; stronger effect = lower value. hit rate 2.3% among 94,000. AID 1159554; in the data active means activity change below about -80%; inconclusive means no clear call, values can overlap the other calls
# T cruzi growth-1: T. cruzi proliferation inhibition; T. cruzi beta-gal in NIH3T3, GalScreen luminescence, 90 h; inhibition, % at 8.34 µM; hit rate 5.9% among 77,000; AID 624255;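 active means mean inhibition above about 93%, with at least 55% of replicates each passing it, limit read from the data, passing the limit was not always enough; inconclusive means only one of those two conditions holds; inactive means neither condition holds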
# T cruzi growth-2: blocks T. cruzi growth in NIH3T3 host cells; AID 651739; shares compounds with T cruzi growth-1; T. cruzi beta-gal in NIH3T3, GalScreen luminescence, 90 h; inhibition, % at 8.35 µM; hit rate 72% among 5,600;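 active means mean replicate inhibition above about 95% and at least 55% of replicates individually reaching it, limit read from the data; inconclusive means only one of the two criteria is met; inactive means neither criterion is met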
# T cruzi growth-3: inhibitors of T. cruzi proliferation; shares compounds with T cruzi growth-1; T. cruzi beta-gal in NIH3T3, GalScreen luminescence, 90 h; inhibition, % at 2.09 µM; hit rate 21% among 5,600; AID 651740;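 active means mean inhibition above about 95%, with at least 55% of replicates also reaching it, limit read from the data; inconclusive means meets just one of the two conditions; inactive means meets neither condition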
# 3T3 cytotox: NIH/3T3 (mouse) viability loss; shares compounds with T cruzi growth-1; NIH/3T3 viability, CellTiter-Glo ATP luminescence, 90 h; cytotoxicity (signal decrease), % at 8.35 µM; hit rate 14% among 5,600;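 active means mean signal decrease across replicates above about 35% based on untreated-well scatter, with enough replicates individually passing, limit read from the data; inconclusive means no rule stated though some were filed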
# 3T3 cytotox 2: kills mouse NIH/3T3 fibroblasts. shares compounds with T cruzi growth-1. NIH/3T3 viability, CellTiter-Glo ATP luminescence, 90 h. inhibition, % at 24.9 µM. hit rate 56% among 5,600. AID 651744;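 active means mean loss of cell viability signal at or above a set limit, and enough replicates individually reaching it; inconclusive means meets only the mean limit or only the replicate share; inactive means meets neither condition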
# Hits are given with their value; 0 = inactive; ? = inconclusive; - = no result shown.
SMILES,C diff growth,Pf Dd2 growth,T cruzi growth-1,T cruzi growth-2,T cruzi growth-3,3T3 cytotox,3T3 cytotox 2
C/C=C/c1ccc([C@H]2[C@@H](CNC(C)C)N(C(=O)c3ccccn3)[C@H]2CO)cc1,0,0,0,-,-,-,-
COc1ccc(CN(C)C[C@@H]2Oc3ccc(NC(=O)Cc4cn(C)c5ccccc45)cc3C(=O)N([C@@H](C)CO)C[C@H]2C)cc1,0,0,0,-,-,-,-
CC(C)C#Cc1ccc([C@@H]2[C@@H](CO)N3CCCCN(S(=O)(=O)Cc4ccccc4)C[C@@H]23)cc1,0,0,101,105,0,37,104
C/C=C/c1ccc([C@@H]2[C@@H](CO)N[C@@H]2CN(C)S(=O)(=O)c2ccccc2)cc1,0,0,0,-,-,-,-
COc1ccc(CN(C)C[C@H]2OCCCC[C@@H](C)Oc3ccc(NS(=O)(=O)c4ccc(Cl)cc4)cc3C(=O)N([C@@H](C)CO)C[C@H]2C)cc1,0,0,?,0,0,37.8,106.0
C[C@@H]1CCCCO[C@@H](CN(C)S(=O)(=O)c2cccs2)[C@@H](C)CN([C@H](C)CO)C(=O)c2cc(NS(=O)(=O)c3ccc(F)cc3)ccc2O1,0,-,0,-,-,-,-
C[C@H](CO)N1C[C@H](C)[C@@H](CN(C)C(=O)Cc2ccccc2)OCCCC[C@H](C)Oc2ccc(NC(=O)CCC(F)(F)F)cc2C1=O,0,0,0,-,-,-,-
O=C(C[C@H]1CC[C@H]2[C@@H](COC[C@H](O)CN2CCC(F)(F)F)O1)NCc1ccc(Oc2ccccc2)cc1,0,-,108,104,0,0,0
O=C(O)[C@@H]1[C@@H](CO)[C@@H]2Cn3c(ccc(C4=CCCCC4)c3=O)[C@@H]2N1Cc1ccccc1F,0,0,0,-,-,-,-
C[C@@H]1CN([C@@H](C)CO)S(=O)(=O)c2ccc(Br)cc2O[C@H]1CN(C)S(=O)(=O)c1ccc(F)cc1,0,0,100.4,105.9,0,0,77.7
C[C@@H]1CCCCO[C@H](CN(C)C(=O)Nc2ccc(C(F)(F)F)cc2)[C@H](C)CN([C@H](C)CO)C(=O)c2cc(NC(=O)c3ccccc3)ccc2O1,0,0,102,110,106,0,0
COc1ccc(S(=O)(=O)Nc2ccc3c(c2)C(=O)N([C@H](C)CO)C[C@@H](C)[C@H](CN(C)Cc2ccc4c(c2)OCO4)OCCCC[C@H](C)O3)cc1,0,0,?,108,0,0,105
Cc1ccc(S(=O)(=O)N[C@@H]2CC[C@H](CC(=O)NC3CCCCC3)O[C@H]2CO)cc1,0,0,0,-,-,-,-
CCCNC(=O)Nc1ccc2c(c1)C(=O)N(C)C[C@@H](OC)[C@H](C)CN(S(C)(=O)=O)[C@H](C)CO2,0,0,-,-,-,-,-
CCc1csc(N2[C@@H](C#N)[C@@H](c3ccc(C#Cc4ccc(F)cc4)cc3)[C@@H]2CO)n1,0,0,0,-,-,-,-
C[C@@H]1CN([C@H](C)CO)S(=O)(=O)c2ccc(C#Cc3ccccn3)cc2O[C@@H]1CN(C)Cc1cccc(F)c1,0,0,122,105,0,0,70
CO[C@@H]1CN(C)C(=O)c2ccc(NC(=O)c3nc4ccccc4s3)cc2OC[C@H](C)N(Cc2ccncc2)C[C@H]1C,-,0,-,-,-,-,-
COc1ccc(S(=O)(=O)Nc2ccc3c(c2)CC(=O)N([C@@H](C)CO)C[C@H](C)[C@H](CN(C)Cc2ccccc2)O3)cc1,0,0,99,99,0,0,0
C[C@H](CO)N1C[C@H](C)[C@@H](CN(C)CC2CC2)OCCCC[C@H](C)Oc2ccc(NC(=O)Nc3ccc(C(F)(F)F)cc3)cc2C1=O,0,0,0,-,-,-,-
CC1C=NC(S(=O)(=O)N2CC[C@H]3[C@@H](CO)N(C)c4ccc(-c5ccccc5)cc4[C@H]32)=N1 (some centres undefined),0,0,0,-,-,-,-
O=c1n(-c2ccccc2)c(=O)n2n1CC(COc1ccccc1)=C1[C@@H](CCc3ccccc3)OB(O)C[C@@H]12,0,-,-,-,-,-,-
Cc1cccc(S(=O)(=O)N2C[C@H](O)COC[C@@H]3O[C@H](CC(=O)Nc4ccc(-c5ccccc5)cc4)CC[C@H]32)c1,0,0,111.7,101.8,106.6,0,0
CCCC#Cc1ccc([C@H]2[C@H]3CN(S(=O)(=O)Cc4ccccc4)CCCCN3[C@H]2CO)cc1,0,0,100,104,0,?,76
C[C@@H]1CN([C@H](C)CO)S(=O)(=O)c2ccc(C#CC3CCCC3)cc2O[C@H]1CN(C)Cc1cncnc1,-,0,-,-,-,-,-
C[C@@H]1CCCCO[C@@H](CN(C)C(=O)C2CCCCC2)[C@@H](C)CN([C@@H](C)CO)C(=O)c2cc(N(C)C)ccc2O1,0,0,0,-,-,-,-
SMILES,C diff growth,Pf Dd2 growth,T cruzi growth-1,T cruzi growth-2,T cruzi growth-3,3T3 cytotox,3T3 cytotox 2
C[C@@H]1CN([C@@H](C)CO)S(=O)(=O)c2ccc(C#CC3CCCC3)cc2O[C@@H]1CN(C)C(=O)Nc1cc(F)ccc1F,-,0,-,-,-,-,-
C[C@@H]1CN([C@H](C)CO)C(=O)c2cc(NC(=O)NC3CCCCC3)ccc2O[C@@H](C)CCCCO[C@@H]1CN(C)C(=O)CCC(F)(F)F,0,0,0,-,-,-,-
COc1ccc(CN(C)C[C@H]2OCCCC[C@@H](C)Oc3ccc(NS(=O)(=O)c4ccc(Cl)cc4)cc3C(=O)N([C@H](C)CO)C[C@H]2C)cc1,0,0,119.0,115.5,0,0,105.6
C[C@@H]1CCCCO[C@H](CN(C)Cc2ccc(Cl)c(Cl)c2)[C@@H](C)CN([C@H](C)CO)C(=O)c2cc(NC(=O)Nc3ccc(F)cc3)ccc2O1,-,0,101.9,?,107.7,0,0
COc1ccc2c3c(n(C)c2c1)[C@@H](CO)N(CC1CC1)CC31CCN(C(=O)Nc2ccccc2)CC1,0,0,-,-,-,-,-
CN(C)C(=O)C[C@@H]1CC[C@H]2[C@@H](COC[C@@H](O)CN2CC2CCCCC2)O1,0,0,0,-,-,-,-
C[C@@H]1CN([C@@H](C)CO)S(=O)(=O)c2ccc(-c3ccncc3)cc2O[C@H]1CN(C)C(=O)c1cccc(F)c1,0,0,111,96,0,0,25
CO[C@H]1CN(C)C(=O)c2cc(NC(C)=O)ccc2OC[C@@H](C)N(Cc2ccccc2C(=O)O)C[C@@H]1C,-,0,0,-,-,-,-
CNC(=O)C[C@H]1CC[C@@H]2[C@H](COC[C@@H](O)CN2C(=O)Nc2ccc(Cl)c(Cl)c2)O1,0,0,0,-,-,-,-
C[C@@H]1CN([C@H](C)CO)C(=O)Cc2cc(NC(=O)C3CC3)ccc2O[C@H]1CN(C)C(=O)Nc1ccc(F)cc1,0,0,0,-,-,-,-
C[C@@H](NC(=O)[C@@H]1[C@@H](CO)[C@@H]2Cn3c(cccc3=O)[C@H]1N2C(=O)C1CCC1)c1ccccc1,0,-,0,-,-,-,-
